Results reported in PubChem BioAssay.
For some assays here: Measured potencies and affinities stand elsewhere. The source made the active and inactive calls.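 The calls were made as follows, unless noted: active = primary screen activator hit with a dose response curve and TRPC4 channel activation at any tested dose; inactive = no activation, no dose response, or not a primary hit.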

How the values were obtained:
[1] = system: TRPC4 beta (transient receptor potential cation channel C4), mouse; experiment: TRPC4 cation channel opening, retest – cell-based, Fluo4 calcium, HEK293 TRPC4beta/mu-opioid, duplicates, 10 µM, confirmation (AID 2426;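 active = fluorescence ratio normalized to control raised more than 50% in primary screen plus both repeat runs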); conditions: Fluo4 calcium fluorescence, at 10 µM; active compounds read high
[2] = system: transient receptor potential cation channel C4 beta (TRPC4), mouse; experiment: TRPC4 cation channel opening, second retest – cell-based, second round, Fluo4, HEK293 TRPC4beta/mu-opioid, 1 µM, confirmation (AID 2461;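 active = primary screen active and over 50% activation in each of two duplicate runs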); conditions: Fluo4 calcium fluorescence, at 1 µM; active compounds read high
[3] = system: TRPC4 (transient receptor potential cation channel C4 beta), mouse; experiment: potentiation of DAMGO EC20 TRPC4 response – cell-based, second round, Fluo-4, HEK293 TRPC4beta/mu-opioid, 1 µM, confirmation (AID 2554;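 active = primary screen hit whose fluorescence ratio, in both repeats, exceeds the weak agonist control mean by 3 SD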); conditions: DAMGO EC20, Fluo-4 calcium flux, at 1 µM; active compounds read high
[4] = system: TRPC4 beta (transient receptor potential cation channel C4), mouse; experiment: potentiation of DAMGO EC20 TRPC4 response – cell-based, Fluo-4, HEK293 TRPC4beta/mu-opioid, confirmation (AID 2555;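 active = primary screen hit whose calcium fluorescence ratio, in both repeats, exceeds the weak agonist control mean by 3 SD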); conditions: DAMGO EC20, Fluo-4 calcium flux, at 10 µM; active compounds read high
[5] = target: Short transient receptor potential channel 4 (Mus musculus) (UniProt Q9QUQ5); experiment: blockers of DAMGO-evoked TRPC4 calcium flux – cell-based, Fluo4, HEK293 TRPC4beta/mu-opioid, confirmation (AID 2636;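 active = calcium signal cut by more than 3 SD below the full-agonist control yet still positive, in both repeats and the earlier primary screen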); conditions: at 10 µM; active compounds read high
[6] = target: Short transient receptor potential channel 4 (Mus musculus) (UniProt Q9QUQ5); experiment: blockers of DAMGO-evoked TRPC4 calcium flux – cell-based, second round, Fluo4, HEK293 TRPC4beta/mu-opioid, 1 µM, confirmation (AID 2637;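 active = calcium signal ratio cut to more than 3 SD under the fully stimulated control mean yet still positive, in both repeats and the primary screen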); conditions: at 1 µM; active compounds read high
[7] = target: Short transient receptor potential channel 4 (Mus musculus) (UniProt Q9QUQ5); experiment: calcium entry via TRPC4 opening agents – cell-based, HEK293 TRPC4/mu-opioid, Fluo-4 calcium, dose response (AID 434937)
[8] = target: Short transient receptor potential channel 4 (Mus musculus) (UniProt Q9QUQ5); experiment: potentiation of DAMGO-evoked TRPC4 calcium signal – cell-based, HEK293 TRPC4/mu-opioid, Fluo-4 calcium, EC20 DAMGO, dose response (AID 434941;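 active = earlier screen potentiator hit that boosts the TRPC4 ion channel at some dose, with a dose response; inactive = no potentiation, no dose response, or not a prior hit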;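 also: calcium entry triggered by an EC20 dose of DAMGO at the co-expressed mu-opioid receptor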)
[9] = target: Short transient receptor potential channel 4 (Mus musculus) (UniProt Q9QUQ5); experiment: block of DAMGO-driven TRPC4 calcium entry – cell-based, HEK293 TRPC4/mu-opioid, Fluo-4 calcium, dose response (AID 434942;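 active = primary screen inhibitor hit that blocks the TRPC4 channel at some tested dose, yielding a dose curve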)
[10] = target: Short transient receptor potential channel 6 (Mus musculus) (UniProt Q61143); experiment: TRPC6 blockade by TRPC4 inhibitor hits – cell-based, HEK293, membrane potential dye, duplicate, selectivity assay for TRPC4 inhibitor project, confirmation (AID 434948;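 active = active in primary screen and both duplicates, each dropping signal beyond three positive-control SD with fluorescence still positive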); conditions: HEK293 TRPC6, membrane potential dye fluorescence, at 10 µM, stimulated with maximal-effect acetylcholine; active compounds read high
[11] = target: Short transient receptor potential channel 6 (Mus musculus) (UniProt Q61143); experiment: TRPC6 opening by TRPC4 activator hits – cell-based, HEK293, membrane potential dye, duplicate, selectivity assay for TRPC4 activator project, confirmation (AID 434950;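 active = membrane potential signal rise above negative control mean plus 3 SD in both duplicates, also active in the earlier TRPC4 screen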;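 as to activation: 0% = buffer only wells and 100% = acetylcholine maximal-effect wells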); conditions: HEK293 TRPC6, membrane potential fluorescence, at 10 µM; activation: active compounds read high; outcome: activation
[12] = target: Short transient receptor potential channel 6 (Mus musculus) (UniProt Q61143); experiment: positive modulators of mouse TRPC6 channel – HEK293 cells, membrane potential dye, duplicate, selectivity assay for TRPC4 potentiator project, confirmation (AID 434952;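 active = compound raising the membrane signal above positive-control mean plus 3 SD in both repeats, and a primary screen hit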); conditions: HEK293 TRPC6, membrane potential dye fluorescence, at 10 µM, maximal acetylcholine added after compound; active compounds read high
[13] = target: Short transient receptor potential channel 4 (Mus musculus) (UniProt Q9QUQ5); experiment: calcium flux activators in TRPC4/5HT1a cells, counter-screen for TRPC4 activator project, cell-based, second counter screen, HEK293 TRPC4/5HT1a, Fluo-4 (AID 434977;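 active = calcium signal rise above buffer-control mean plus 5 SD in both duplicates, and also a hit in the primary screen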); conditions: Fluo-4 calcium flux, at 10 µM; active compounds read high
[14] = serotonin-gated TRPC4 signal block – cell-based, second counter screen, HEK293 TRPC4/5HT1a, Fluo-4, counter-screen for TRPC4 inhibitor project, confirmation (AID 434978;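 active = primary screen active whose calcium signal fell more than 3 SD beyond the full-serotonin control mean in both duplicate plates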;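 also: serotonin given first at submaximal then at maximal dose after compound preincubation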); conditions: Fluo-4 calcium flux, at 10 µM, serotonin added to trigger calcium flux; active compounds read high
[15] = system: TRPC4 (mouse), co-expressed with 5HT1a in HEK293; experiment: enhancement of serotonin-evoked TRPC4 response – cell-based, second counter screen, HEK293 TRPC4/5HT1a, Fluo-4, counter-screen for TRPC4 potentiator project, confirmation (AID 434979;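 active = signal rise over 3 SD above mean of control wells given weak agonist, in both repeats and first screen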); conditions: Fluo-4 calcium flux, at 10 µM, serotonin added at its EC20 dose; active compounds read high
[16] = nonspecific calcium rise without TRPC4 – cell-based, HEK293 mu-opioid receptor line, counter-screen for TRPC4 activator project, confirmation (AID 449723;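 active = hit in primary screen, with calcium signal over 5 SD above buffer well mean in both duplicates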;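 also: counter screen cells carry the mu-opioid receptor alone and lack TRPC4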); conditions: HEK293 mu-opioid cells, Fluo-4 calcium fluorescence, at 10 µM; active compounds read high
[17] = nonspecific potentiation of DAMGO calcium response – cell-based, HEK293 mu-opioid receptor line, counter-screen for TRPC4 allosteric potentiator project, confirmation (AID 449724;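 active = calcium signal rise more than 3 SD above the low-dose agonist control mean, in both duplicate plates and the primary screen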); conditions: HEK293 mu-opioid receptor cells, Fluo-4 calcium flux, at 10 µM, compound added before EC20 DAMGO stimulus; active compounds read high

Chain of Short transient receptor potential channel 4 (Mus musculus) (Q9QUQ5 whole entry, looked up): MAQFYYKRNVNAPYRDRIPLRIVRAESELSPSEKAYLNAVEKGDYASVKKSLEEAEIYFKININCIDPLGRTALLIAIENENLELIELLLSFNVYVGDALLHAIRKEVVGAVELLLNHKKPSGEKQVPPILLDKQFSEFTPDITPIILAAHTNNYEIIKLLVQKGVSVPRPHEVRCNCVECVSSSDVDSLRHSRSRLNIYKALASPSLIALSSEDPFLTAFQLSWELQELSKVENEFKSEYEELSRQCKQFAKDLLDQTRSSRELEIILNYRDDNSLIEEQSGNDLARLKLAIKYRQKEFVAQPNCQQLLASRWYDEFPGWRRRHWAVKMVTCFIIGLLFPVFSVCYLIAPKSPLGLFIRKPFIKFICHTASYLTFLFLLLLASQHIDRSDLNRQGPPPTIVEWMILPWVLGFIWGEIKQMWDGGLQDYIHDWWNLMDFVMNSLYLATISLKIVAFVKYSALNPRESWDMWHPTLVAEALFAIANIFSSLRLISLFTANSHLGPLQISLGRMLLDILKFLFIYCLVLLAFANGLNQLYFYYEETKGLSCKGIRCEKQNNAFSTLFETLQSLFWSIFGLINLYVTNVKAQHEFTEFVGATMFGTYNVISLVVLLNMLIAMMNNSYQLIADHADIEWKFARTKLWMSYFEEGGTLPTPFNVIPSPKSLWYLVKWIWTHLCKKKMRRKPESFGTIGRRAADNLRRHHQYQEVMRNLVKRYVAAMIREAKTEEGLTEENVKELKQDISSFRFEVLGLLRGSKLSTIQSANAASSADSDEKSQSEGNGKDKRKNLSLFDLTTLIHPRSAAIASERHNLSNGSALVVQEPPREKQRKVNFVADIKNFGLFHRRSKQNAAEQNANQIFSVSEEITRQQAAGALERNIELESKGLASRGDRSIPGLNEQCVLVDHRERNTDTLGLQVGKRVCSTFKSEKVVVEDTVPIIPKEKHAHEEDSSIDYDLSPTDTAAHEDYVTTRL
Chain of Short transient receptor potential channel 6 (Mus musculus) (Q61143 whole entry, looked up): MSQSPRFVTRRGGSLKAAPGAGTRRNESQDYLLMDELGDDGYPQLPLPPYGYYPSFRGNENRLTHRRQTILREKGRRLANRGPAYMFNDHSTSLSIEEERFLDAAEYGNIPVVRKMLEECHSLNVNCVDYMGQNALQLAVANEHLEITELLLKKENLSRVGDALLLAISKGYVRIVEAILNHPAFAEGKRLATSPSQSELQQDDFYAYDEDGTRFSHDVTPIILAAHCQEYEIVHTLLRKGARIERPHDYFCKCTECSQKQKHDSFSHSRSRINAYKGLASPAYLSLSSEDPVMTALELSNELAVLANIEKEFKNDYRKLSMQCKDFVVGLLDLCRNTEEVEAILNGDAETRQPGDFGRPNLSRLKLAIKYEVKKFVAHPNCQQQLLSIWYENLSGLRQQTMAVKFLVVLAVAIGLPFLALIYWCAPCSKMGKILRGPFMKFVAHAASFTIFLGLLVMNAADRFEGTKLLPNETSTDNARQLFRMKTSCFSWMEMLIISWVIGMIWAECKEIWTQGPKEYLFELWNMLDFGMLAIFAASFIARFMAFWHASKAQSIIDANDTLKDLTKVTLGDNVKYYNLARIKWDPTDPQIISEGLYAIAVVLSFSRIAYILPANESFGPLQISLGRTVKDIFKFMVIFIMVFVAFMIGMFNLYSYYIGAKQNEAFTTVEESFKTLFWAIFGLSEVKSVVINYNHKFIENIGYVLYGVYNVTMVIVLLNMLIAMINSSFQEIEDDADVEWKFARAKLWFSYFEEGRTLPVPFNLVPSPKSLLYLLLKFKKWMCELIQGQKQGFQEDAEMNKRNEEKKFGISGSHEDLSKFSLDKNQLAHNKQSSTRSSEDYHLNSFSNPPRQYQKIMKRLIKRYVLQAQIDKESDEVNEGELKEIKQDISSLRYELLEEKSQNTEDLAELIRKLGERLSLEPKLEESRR

Row | Compound | outcome [1] | outcome [2] | outcome [3] | outcome [4] | outcome [5] | outcome [6] | outcome [7] | outcome [8] | outcome [9] | outcome [10] | outcome [11] | outcome [12] | outcome [13] | outcome [14] | outcome [15] | outcome [16] | outcome [17] | potentiation [4] | potentiation [15] | activation [11]
1 | COc1ccc(OCCN(C)Cc2c(O)ccc3ccccc23)cc1 | inactive | inactive | inactive | inactive | inactive | inactive | inactive | inactive | inactive | inactive | inactive | inactive | inactive | inactive | inactive | inactive | inactive | – | – | –
2 | O=C(O)c1ccc(NC(=O)c2cn(-c3ccccc3)nc2-c2ccc(Br)cc2)cc1 | inactive | inactive | inactive | inactive | inactive | inactive | inactive | inactive | inactive | inactive | inactive | inactive | inactive | inactive | inactive | inactive | inactive | – | – | –
3 | CC1CCCCC1NS(=O)(=O)c1ccc(S(=O)(=O)N2CCCC2)cc1 (centres undefined) | inactive | inactive | inactive | – | inactive | inactive | inactive | inactive | inactive | inactive | inactive | inactive | inactive | inactive | – | inactive | inactive | 32% (active) | 11.2% (active) | –
4 | COc1ccc(CCNC(=O)C2CCN(C(=O)c3ccc(C(C)(C)C)cc3)CC2)cc1 | inactive | inactive | inactive | inactive | inactive | inactive | inactive | inactive | inactive | inactive | inactive | inactive | inactive | inactive | inactive | inactive | inactive | – | – | –
5 | Cc1ccc(C)c(N(CC(=O)NC2CCCC2)C(=O)c2csnn2)c1 | inactive | inactive | inactive | inactive | inactive | inactive | inactive | inactive | inactive | inactive | – | inactive | inactive | inactive | inactive | inactive | inactive | – | – | 30% (active)
6 | O=c1c2ccccc2nc(SCc2nc3ccccc3s2)n1CCCO | inactive | inactive | inactive | inactive | inactive | inactive | inactive | inactive | inactive | inactive | inactive | inactive | inactive | inactive | inactive | inactive | inactive | – | – | –
7 | CC(C)n1c(SCC(=O)N2c3ccccc3Sc3ccccc32)nc2c1c(=O)n(C)c(=O)n2C | inactive | inactive | inactive | inactive | inactive | inactive | inactive | inactive | inactive | inactive | inactive | inactive | inactive | inactive | – | inactive | inactive | – | 50.7% (active) | –
